The nature of test [1]: qHTS assay to identify aromatase inhibitors - cell viability counter screen (AID 743084).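 Further: cells stimulated with testosterone during compound exposure; nearly all actives have a fitted effect of over 55% in size.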
Test [2] concerns the target Aryl hydrocarbon receptor (Homo sapiens) (UniProt P35869). The test can be described thus: qHTS assay to identify small molecule that activate the aryl hydrocarbon receptor (AhR) signaling pathway (AID 743085). Further: nearly all actives have a fitted effect of over 15% in size. Further: potency means the concentration at half of the fitted maximal effect.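 On activation: HG2L7.5c1 human HepG2 liver cells with stably integrated DRE-driven firefly reporter; series mostly up to about 70 µM.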 The method, boiled down: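 24 h compound exposure, 37C, HepG2-derived HG2L7.5c1 cells with DRE-responsive luciferase. Readouts: fluorescence viability, then luminescence at room temperature after 30 min.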
(In qHTS, concentration-response curves come from the screen itself.)

Test [3] in a line: qHTS assay to identify small molecule that activate the aryl hydrocarbon receptor (AhR) signaling pathway - cell viability counter screen (AID 743086).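 Further: HepG2 liver cells carrying the AhR DRE luciferase reporter; series mostly up to about 70 µM; nearly all actives have a fitted effect of over 45% in size.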 The method, boiled down: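 HepG2-AhR-luc (HG2L7.5c1) cells, 4000/well, were preincubated 5 h at 37C, exposed to compound in qHTS format for 24 hr at 37C, then given CellTiter-Fluor for 30 min; viability was read as fluorescence in the reporter wells.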

The target in test [4] is Peroxisome proliferator-activated receptor gamma (Homo sapiens) (UniProt P37231). The test can be described thus: qHTS assay to identify small molecule agonists of the peroxisome proliferator-activated receptor gamma (PPARg) signaling pathway (AID 743094; active means well fitted activation curve with a large enough effect in the signal ratio in the repeat runs, not every such curve was filed as active; the % refers to the signal ratio). In short, it runs like this:
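Quantitative HTS agonist mode: stable HEK293H line with UAS-beta-lactamase reporter under PPARg control, 17 h compound exposure at 37C, fluorescence after 1 h FRET substrate loading at room temperature.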

The nature of test [5]: qHTS assay to identify small molecule antagonists of the peroxisome proliferator-activated receptor gamma (PPARg) signaling pathway - cell viability counter screen (AID 743194). Further: nearly all actives have a fitted effect of over 55% in size. In short, it runs like this: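 PPARg-UAS-bla HEK293H cells were plated, rested 5 h at 37 C, then treated with compounds plus rosiglitazone (50 nM final) for 17 h at 37 C; viability was then read by CellTiter-Glo luminescence after 30 min at room temperature.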

Test [6] in a line: qHTS assay for small molecule agonists of the antioxidant response element (ARE) signaling pathway (AID 743202; active means well fitted activation curve with a large enough effect in the signal ratio in the repeat runs, not every such curve was filed as active; the % refers to the signal ratio; further: potency means the concentration at half of the fitted maximal effect). The method, boiled down: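 Compounds delivered in DMSO to ARE-bla HepG2 cells (2,000 cells/well, pre-incubated 5 h) and left 16 h at 37 C. LiveBLAzer B/G FRET substrate then added for 2 h at RT before fluorescence reading.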
Test [7] in a line: qHTS assay for small molecule agonists of the antioxidant response element (ARE) signaling pathway - cell viability counter screen (AID 743203; calls by dose curve; further: nearly all actives have a fitted effect of over 55% in size). In short, it runs like this: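 Seeded at 2,000 cells/well, ARE-bla HepG2 cells were incubated 5 hrs before compound addition. After 16 hrs of treatment at 37C with 5% CO2, CellTiter-Glo reagent was added and luminescence read 30 min later.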

Test [8] is described as follows: qHTS assay for small molecule activators of the heat shock response signaling pathway - cell viability counter screen (AID 743209). Further: nearly all actives have a fitted effect of over 50% in size. In short, it runs like this: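 First, HSE-bla HeLa cells were seeded at 1500 cells/well and kept overnight at 37 C. Next, compounds were pinned in and incubated 5 h. After the FRET substrate step, CellTiter-Glo was added and luminescence read 30 min later.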

Test [9] in a line: qHTS assay for small molecule activators of the heat shock response signaling pathway (AID 743210; active means well fitted activation curve with a large enough effect in the signal ratio in the repeat runs, with a control signal flat, not every such curve was filed as active; the % refers to the signal ratio;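 further: HeLa cells with beta-lactamase reporter driven by heat shock elements; series mostly up to about 63 µM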). The method, boiled down:
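Reporter gene assay: HeLa cells stably bearing an HSE-bla construct, compound treatment 5 h at 37 C, LiveBLAzer substrate 2.5 h at RT, fluorescence intensity.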

Test [10] in a line: qHTS assay to identify small molecule agonists of the peroxisome proliferator-activated receptor delta (PPARd) signaling pathway - cell viability counter screen (AID 743211). Further: nearly all actives have a fitted effect of over 55% in size. In short, it runs like this: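 Luminescent ATP viability assay (CellTiter-Glo, 30 min RT) in UAS-bla HEK293H cells carrying the PPAR delta reporter construct, 3000 cells/well, after a 17 h compound treatment at 37 C.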

A short description of test [11]: qHTS assay to identify small molecule antagonists of the peroxisome proliferator-activated receptor delta (PPARd) signaling pathway - cell viability counter screen (AID 743213). Further: nearly all actives have a fitted effect of over 50% in size. Further: potency means the concentration at half of the fitted maximal effect. The method, boiled down: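 HEK293H cells with the PPARd UAS-bla reporter, co-treated 17 h at 37 C with compounds and L165041 (300 nM final), were lysed with CellTiter-Glo. Luminescence indicated viable cell content.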

The nature of test [12]: qHTS assay to identify small molecule agonists of the farnesoid-X-receptor (FXR) signaling pathway - cell viability counter screen (AID 743218). Further: nearly all actives have a fitted effect of over 45% in size. In short, it runs like this:
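Cytotoxicity counter-screen run in parallel, same wells: FXR-UAS-bla HEK 293T cells dosed 16 h at 37 C, viability read by CellTiter-Glo luminescence after 30 min at room temperature.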

Test [13] in a line: qHTS assay to identify small molecule antagonists of the farnesoid-X-receptor (FXR) signaling pathway - cell viability counter screen (AID 743221; active means well fitted cell-killing curve with a large enough effect in the repeat runs, not every such curve was filed as active; further: nearly all actives have a fitted effect of over 50% in size). The method, boiled down: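 In GeneBLAzer FXR-UAS-bla HEK 293T cells stimulated with 50 uM chenodeoxycholic acid (final), compounds acted for 16 h at 37 C. Viability was assessed afterwards by CellTiter-Glo luminescence.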
The target in test [14] is Vitamin D3 receptor (Homo sapiens) (UniProt P11473). The test can be described thus: qHTS assay to identify small molecule agonists of the vitamin D receptor (VDR) signaling pathway (AID 743222; calls by dose curve). The method, boiled down:
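Quantitative HTS agonist-mode screen: compounds in DMSO were pin-transferred onto VDR-bla cells and incubated 16 h at 37C, 5% CO2. Reporter activity was detected with LiveBLAzer B/G FRET substrate after 2 h at room temperature.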

For test [15] the target is unchanged. The test can be described thus: qHTS assay to identify small molecule antagonists of the vitamin D receptor (VDR) signaling pathway (AID 743223; active means well fitted inhibition curve with a large enough effect in the signal ratio in the repeat runs, not every such curve was filed as active; the % refers to the signal ratio). The method, boiled down: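 Agonist 1alpha,25-dihydroxyvitamin D3 (3 nM in well) was added with each compound to VDR-bla cells preincubated 4 h. Cells stood 16 h at 37C, then FRET substrate 2 h at room temperature; fluorescence intensity recorded.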

Test [16] has as its target Peroxisome proliferator-activated receptor gamma (Homo sapiens) (UniProt P37231). Description: qHTS assay to identify small molecule antagonists of the peroxisome proliferator-activated receptor gamma (PPARg) signaling pathway (AID 743191; calls by dose curve; further: series mostly up to about 63 µM; nearly all actives have a fitted effect of over 30% in size). In short, it runs like this:
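GeneBLAzer PPARg UAS-bla HEK293H cells carrying a UAS-driven beta-lactamase reporter were plated at 3000 cells/well, preincubated 5 h at 37C, then given compound for 17 h at 37C; LiveBLAzer B/G FRET substrate was read after 1 h at room temperature.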

In test [17] the target is Peroxisome proliferator-activated receptor delta (Homo sapiens) (UniProt Q03181). Description: qHTS assay to identify small molecule agonists of the peroxisome proliferator-activated receptor delta (PPARd) signaling pathway (AID 743212; calls by dose curve). In short, it runs like this:
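A PPARd-bla HEK293H line with beta-lactamase under an Upstream Activator Sequence is treated with compounds at 37 C. Substrate loading for 2 h at room temperature precedes the fluorescence measurement.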

For test [18] the target is unchanged. The test can be described thus: qHTS assay to identify small molecule antagonists of the peroxisome proliferator-activated receptor delta (PPARd) signaling pathway (AID 743215; active means well fitted inhibition curve with a large enough effect in the signal ratio in the repeat runs, not every such curve was filed as active; the % refers to the signal ratio;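 further: cells stimulated with agonist L165041 at 300 nM final during compound exposure; series mostly up to about 62 µM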). The method, boiled down: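 Inhibition of L165041-driven (300 nM final) PPARd signaling is scored in HEK293H UAS-bla cells. Exposure lasts 17 h at 37 C; beta-lactamase activity is then read by FRET substrate fluorescence after 2 h at room temperature.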

Test [19] concerns the target Bile acid receptor (Homo sapiens) (UniProt Q96RI1). Description: qHTS assay to identify small molecule antagonists of the farnesoid-X-receptor (FXR) signaling pathway (AID 743217; active means well fitted inhibition curve with a large enough effect in the signal ratio in the repeat runs, not every such curve was filed as active; the % refers to the signal ratio). In short, it runs like this:
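Antagonist mode against 50 uM (final) chenodeoxycholic acid stimulation in FXR-bla HEK 293T cells, 16 h at 37 °C. Inhibition detected as reduced beta-lactamase activity via LiveBLAzer B/G FRET fluorescence after 2 h at room temperature.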

For test [20] the target is unchanged. The test can be described thus: qHTS assay to identify small molecule agonists of the farnesoid-X-receptor (FXR) signaling pathway (AID 743220; active means well fitted activation curve with a large enough effect in the signal ratio in the repeat runs, not every such curve was filed as active; the % refers to the signal ratio). The method, boiled down:
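Beta-lactamase reporter under UAS control in GeneBLAzer FXR HEK 293T cells (5000/well) measured with LiveBLAzer FRET substrate after 2 h at room temperature. Compound exposure lasted 16 h at 37C.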

Results filed as inconclusive are left out. The source made the active and inactive calls. Unless noted, the call rests on the fitted dose curve; in most records, active means well fitted curve in the direction sought with a large enough effect in the repeat runs; inconclusive means weak or mixed curves; inactive means no such curve, though single readings can be large; an effect the other way counts as inactive or inconclusive.

Chain of Peroxisome proliferator-activated receptor gamma (Homo sapiens) (P37231 whole entry, looked up): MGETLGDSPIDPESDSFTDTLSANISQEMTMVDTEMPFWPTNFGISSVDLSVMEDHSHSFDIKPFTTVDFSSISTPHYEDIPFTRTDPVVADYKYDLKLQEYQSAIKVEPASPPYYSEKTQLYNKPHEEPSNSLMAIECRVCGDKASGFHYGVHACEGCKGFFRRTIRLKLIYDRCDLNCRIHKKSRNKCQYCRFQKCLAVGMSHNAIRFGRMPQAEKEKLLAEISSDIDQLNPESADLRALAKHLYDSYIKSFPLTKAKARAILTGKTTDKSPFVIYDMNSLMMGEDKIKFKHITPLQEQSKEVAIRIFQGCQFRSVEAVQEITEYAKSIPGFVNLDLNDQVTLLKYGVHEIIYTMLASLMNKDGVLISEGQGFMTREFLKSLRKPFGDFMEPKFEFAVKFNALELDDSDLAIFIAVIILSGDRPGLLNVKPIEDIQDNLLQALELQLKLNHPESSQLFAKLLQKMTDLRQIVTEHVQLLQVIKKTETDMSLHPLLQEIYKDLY
Chain of Vitamin D3 receptor (Homo sapiens) (P11473 whole entry, looked up): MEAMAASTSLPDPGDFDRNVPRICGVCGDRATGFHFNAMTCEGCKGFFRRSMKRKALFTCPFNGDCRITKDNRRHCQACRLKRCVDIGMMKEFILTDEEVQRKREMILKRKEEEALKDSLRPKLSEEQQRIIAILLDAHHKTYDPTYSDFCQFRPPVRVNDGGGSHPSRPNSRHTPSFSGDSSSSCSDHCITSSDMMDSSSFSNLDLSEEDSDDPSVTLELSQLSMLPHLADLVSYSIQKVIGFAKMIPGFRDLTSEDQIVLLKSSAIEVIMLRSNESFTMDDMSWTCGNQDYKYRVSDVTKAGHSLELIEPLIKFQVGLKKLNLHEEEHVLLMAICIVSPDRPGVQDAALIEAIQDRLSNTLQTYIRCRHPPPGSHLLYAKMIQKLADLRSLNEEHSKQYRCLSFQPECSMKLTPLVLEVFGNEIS
Chain of Peroxisome proliferator-activated receptor delta (Homo sapiens) (Q03181 whole entry, looked up): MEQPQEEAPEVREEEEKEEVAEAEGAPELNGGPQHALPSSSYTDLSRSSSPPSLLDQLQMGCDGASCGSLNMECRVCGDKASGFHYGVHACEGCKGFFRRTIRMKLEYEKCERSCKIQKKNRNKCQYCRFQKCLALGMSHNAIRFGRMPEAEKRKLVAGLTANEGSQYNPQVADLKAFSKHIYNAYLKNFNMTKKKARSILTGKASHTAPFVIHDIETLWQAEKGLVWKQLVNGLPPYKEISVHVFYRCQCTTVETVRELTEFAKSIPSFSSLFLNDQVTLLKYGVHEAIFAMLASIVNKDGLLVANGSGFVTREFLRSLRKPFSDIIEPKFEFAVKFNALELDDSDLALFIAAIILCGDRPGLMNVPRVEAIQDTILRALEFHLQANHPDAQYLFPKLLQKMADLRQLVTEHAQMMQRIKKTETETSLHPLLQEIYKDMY
Chain of Bile acid receptor (Homo sapiens) (Q96RI1 whole entry, looked up): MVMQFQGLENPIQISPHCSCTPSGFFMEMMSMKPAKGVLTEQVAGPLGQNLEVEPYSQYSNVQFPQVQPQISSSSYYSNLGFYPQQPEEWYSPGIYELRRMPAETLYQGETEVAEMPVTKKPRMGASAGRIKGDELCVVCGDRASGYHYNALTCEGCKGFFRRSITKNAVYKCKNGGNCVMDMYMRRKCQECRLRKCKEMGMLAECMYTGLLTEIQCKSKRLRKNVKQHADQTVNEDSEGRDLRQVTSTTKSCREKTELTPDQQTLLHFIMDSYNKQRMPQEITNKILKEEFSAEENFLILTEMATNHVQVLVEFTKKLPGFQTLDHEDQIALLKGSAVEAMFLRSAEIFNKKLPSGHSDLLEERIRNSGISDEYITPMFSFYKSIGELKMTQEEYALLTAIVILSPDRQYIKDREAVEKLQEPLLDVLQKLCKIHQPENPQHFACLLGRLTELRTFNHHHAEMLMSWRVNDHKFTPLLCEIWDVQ
Chain of Aryl hydrocarbon receptor (Homo sapiens) (P35869 whole entry, looked up): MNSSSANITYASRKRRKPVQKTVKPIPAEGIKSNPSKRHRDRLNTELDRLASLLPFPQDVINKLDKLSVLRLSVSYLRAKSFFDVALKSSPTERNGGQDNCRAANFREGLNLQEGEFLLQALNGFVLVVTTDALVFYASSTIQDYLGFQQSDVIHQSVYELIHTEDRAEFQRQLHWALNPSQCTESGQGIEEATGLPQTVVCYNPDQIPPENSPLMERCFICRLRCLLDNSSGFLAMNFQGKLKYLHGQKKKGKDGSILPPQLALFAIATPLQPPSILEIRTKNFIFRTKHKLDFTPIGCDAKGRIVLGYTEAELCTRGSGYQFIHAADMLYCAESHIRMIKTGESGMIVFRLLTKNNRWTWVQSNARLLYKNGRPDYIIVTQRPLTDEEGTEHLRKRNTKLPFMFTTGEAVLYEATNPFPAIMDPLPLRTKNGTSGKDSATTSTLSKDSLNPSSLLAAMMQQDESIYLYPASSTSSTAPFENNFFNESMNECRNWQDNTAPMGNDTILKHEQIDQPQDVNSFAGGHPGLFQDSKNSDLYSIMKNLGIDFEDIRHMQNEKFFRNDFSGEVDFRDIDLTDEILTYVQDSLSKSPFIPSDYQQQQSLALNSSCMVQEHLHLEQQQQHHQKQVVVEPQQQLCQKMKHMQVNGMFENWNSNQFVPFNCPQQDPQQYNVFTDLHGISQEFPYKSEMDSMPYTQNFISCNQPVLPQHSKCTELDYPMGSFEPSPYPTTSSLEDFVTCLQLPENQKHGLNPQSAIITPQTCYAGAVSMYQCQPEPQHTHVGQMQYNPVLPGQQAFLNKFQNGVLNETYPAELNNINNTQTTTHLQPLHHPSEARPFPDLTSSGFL

As to `CC(=O)c1ccc(Cl)c(Cl)c1Cl`, the Potency entry in test [1], in test [2], in [3], in test [4], in test [5] and in test [6] was “inactive” each time. In addition, the Potency entry in [7], in test [10], in [11], in test [12] and in test [13] was “inactive” throughout. The result in [8], in test [9], in [14] and in test [15] was inactive.

`CC(=O)OCC(=O)[C@@]1(O)CC[C@H]2[C@@H]3CCC4=CC(=O)C=C[C@]4(C)[C@@]3(F)[C@@H](O)C[C@@]21C`: the Potency result in test [1], in test [2], in test [3], in [4], in test [16] and in test [5] was “inactive” each time. The Potency result in test [7], in test [10], in test [11], in [12] and in test [13] was “inactive” in each case. Besides, the molecule was called inactive in test [8] and in test [9].

Regarding `C=C(C)C(=O)OCCCCCCCCCCOC(=O)C(=C)C`, the Potency result in [1], in test [2], in test [3], in test [4], in [16] and in [5] was “inactive” each time. The Potency result in test [7], in test [10], in test [17], in test [11], in [12] and in [13] was “inactive” in each case. Further, the outcome in test [8], in [18], in test [19], in test [20], in test [14] and in test [15] was inactive.

For `Clc1cc(Cl)c2c(c1)N=C1CCCCCN1C2`, the Potency entry in test [1], in test [2], in test [3], in test [4], in [5] and in test [6] was “inactive” each time. Moreover, the Potency entry in [7], in test [10], in test [17] and in test [12] was “inactive” throughout. The molecule was called inactive in [8], in [9], in [18], in [19], in test [20] and in test [14]. In [15], the outcome was inactive.

For `NC(=O)c1ccccc1C(N)=O`, the Potency entry in test [1], in [3], in [4], in test [5], in test [7] and in test [10] was “inactive” each time. Moreover, the Potency entry in test [17], in [11], in test [12] and in test [13] was “inactive” in each case. Further, the Potency is 54.7 µM (active) in [2] and 24.4 µM (active) in test [6]. Also, the molecule was classed as inactive in test [8], in [9], in test [18], in test [20], in test [14] and in test [15].

With `CC(C)(C)N`, the Potency result in test [1], in [2], in test [3], in test [4], in test [5] and in [6] was “inactive” throughout. Besides, the Potency result in test [7], in test [10], in [17], in [11], in [12] and in [13] was “inactive” each time. Also, the call in test [8], in test [9], in test [18], in test [14] and in test [15] was inactive.

In the case of `COc1ccc(/C=C/S(=O)(=O)NC(=O)c2ccc(C)cc2Cl)cc1`, the Potency entry in test [1], in [2], in test [3], in [4], in test [5] and in test [6] was “inactive” throughout. Moreover, the Potency result in test [7], in [10], in [17], in test [11], in test [12] and in test [13] was “inactive” each time. The molecule was classed as inactive in test [8], in [9], in test [18], in test [19], in test [20] and in test [15].

For the molecule `C=CC(O)CCCCC` (configuration not stated), the Potency entry in test [1], in test [2], in [3], in test [4], in test [5] and in test [6] was “inactive” each time. In addition, the Potency result in [7], in test [10], in test [17], in test [11] and in test [12] was “inactive” in each case. Moreover, the molecule was classed as inactive in test [8], in [9], in [19], in [20] and in test [14].

Regarding `CCCCCCCCCCCC(=O)OCC`, the Potency entry in test [1], in [2], in [3], in test [4], in [16] and in [6] was “inactive” in each case. Moreover, the Potency entry in test [7], in [17], in [11], in test [12] and in [13] was “inactive” in each case. Further, the call in test [8], in [9], in test [14] and in test [15] was inactive.

As for `C=Cc1ccc(C=C)cc1`, the Potency entry in test [1], in test [2], in test [3], in test [4], in test [16] and in [6] was “inactive” throughout. Also, the Potency entry in test [7], in test [11] and in test [13] was “inactive” in each case. Also, the call in test [8], in [9], in [18], in [19], in [20] and in test [14] was inactive.

In the case of `CCCCOC(=O)CC#N`, the Potency result in test [1], in test [2], in test [3], in [4], in test [16] and in [5] was “inactive” each time. For the same molecule, the Potency result in test [7], in test [10] and in test [12] was “inactive” in each case. Besides, the result in test [8] and in test [14] was inactive. Also, the Potency in [11] was 57.6 µM (active).

As for `Cc1ccc(S(=O)(=O)NC(=O)NC2CCCC2)cc1`, the Potency result in test [1], in [2], in [3], in [4], in test [16] and in test [7] was “inactive” in each case. Also, the Potency result in test [17], in test [11], in test [12] and in [13] was “inactive” throughout. For the same molecule, the call in test [8], in test [9] and in test [15] was inactive.

These data come from PubChem BioAssay (Tox21).
